Measurements published in the supplement of paper PMC10849652.
Of roughly 7,900 targets only a part is listed; those with a hit were picked by preference. About 0.6% of all pairs of compound and target were hits.

Key:
Assay in all cases: log2 fold change, soluble protein after heating vs DMSO (PISA); higher = thermal stabilisation; K562 cells, 10 uM, 30 min; active = over 0.2 and 3.5 SD of the protein, either way, in both replicates (recomputed)
[1] = compound: CC[C@@H]1C(=O)N(C)c2cnc(Nc3ccc(C(=O)NC4CCN(C)CC4)cc3OC)nc2N1C1CCCC1
Method in brief: (§1)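 K562 cells at 2×10^6 cells/mL were treated with 10 μM compound for 30 min. Aliquots were heated for 3 min across 48°C-58°C, pooled, and extracted in PBS with 0.5% NP-40 at 4°C; soluble protein was the supernatant after 21,000xg for 90 min. Soluble protein was quantified by TMTpro 16plex LC-MS/MS with channel sums equalised, and reported as log2 fold change in thermal stability against DMSO controls, with values from duplicates.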

volasertib = compound: CC[C@@H]1C(=O)N(C)c2cnc(Nc3ccc(C(=O)N[C@H]4CC[C@H](N5CCN(CC6CC6)CC5)CC4)cc3OC)nc2N1C(C)C [volasertib]
Method in brief: as §1

[2] = compound: CC[C@H](C)N1C=C(C2=C(C=C(C=C21)C3=CN=C(C=C3)N4CCNCC4)C(=O)NCC5=C(C=C(NC5=O)C)C)C
Method in brief: as §1

epoxomicin = compound: CC[C@H](C)[C@@H](C(=O)N[C@@H]([C@@H](C)O)C(=O)N[C@@H](CC(C)C)C(=O)[C@]1(CO1)C)NC(=O)[C@H]([C@@H](C)CC)N(C)C(=O)C [epoxomicin]
Method in brief: as §1

[3] = compound: CCn1c(C(=O)N(C2CC2)C2CC2)cc2c3c(ncn3C)c(Nc3cc(C)n(C)n3)nc21
Method in brief: as §1

[4] = compound: CCn1cc(-c2ccnc3[nH]c(-c4cccc(CN(C)C)c4)cc23)c(-c2ccc(NC(=O)N(C)C)cc2)n1
Method in brief: as §1

[5] = compound: CN(C)CC(=O)Nc1ccc2[nH]c(=O)c3ccccc3c2c1
Method in brief: as §1

rosiglitazone = compound: CN(CCOC1=CC=C(C=C1)C[C@H]2C(=O)NC(=O)S2)C3=CC=CC=N3 (racemic) [rosiglitazone]
Method in brief: as §1

[6] = compound: CN1C2=C(C3=C1C(=O)N(N=C3)CC4=CC(=CC=C4)N)SC(=C2)S(=O)C
Method in brief: as §1

[7] = compound: CN1CCC(CNc2ccc3ncc(-c4cccc(OC(F)(F)F)c4)n3n2)CC1
Method in brief: as §1

saracatinib = compound: CN1CCN(CCOc2cc(OC3CCOCC3)c3c(Nc4c(Cl)ccc5c4OCO5)ncnc3c2)CC1 [saracatinib]
Method in brief: as §1

sotrastaurin = compound: CN1CCN(c2nc(C3=C(c4c[nH]c5ccccc45)C(=O)NC3=O)c3ccccc3n2)CC1 [sotrastaurin]
Method in brief: as §1

alvocidib = compound: CN1CC[C@H](c2c(O)cc(O)c3c(=O)cc(-c4ccccc4Cl)oc23)[C@H](O)C1 [alvocidib]
Method in brief: as §1

Tubastatin A = compound: CN1CCc2c(c3ccccc3n2Cc2ccc(C(=O)NO)cc2)C1 [Tubastatin A]
Method in brief: as §1

[8] = compound: CNC(=O)C1=CC=CC=C1NC2=NC(=NC=C2Cl)NC3=C(C=C(C=C3)N4CCOCC4)OC
Method in brief: as §1

defactinib = compound: CNC(=O)c1ccc(Nc2ncc(C(F)(F)F)c(NCc3nccnc3N(C)S(C)(=O)=O)n2)cc1 [defactinib]
Method in brief: as §1

rucaparib = compound: CNCc1ccc(-c2[nH]c3cc(F)cc4c3c2CCNC4=O)cc1 [rucaparib]
Method in brief: as §1

[9] = compound: CNc1nc(-c2ccc3c(N)n[nH]c3c2)cc(N2C[C@@H](C(=O)NC3CCCCC3)CC[C@H]2C)n1
Method in brief: as §1

encorafenib = compound: COC(=O)N[C@@H](C)CNc1nccc(-c2cn(C(C)C)nc2-c2cc(Cl)cc(NS(C)(=O)=O)c2F)n1 [encorafenib]
Method in brief: as §1

[10] = compound: COC(=O)[C@H](CCSC)NC(=O)C1=C(C=C(C=C1)NC[C@H](CS)N)C2=CC=CC=C2
Method in brief: as §1

Measured: log2 fold change

PJA2 (UniProt O43164)
UniProt O43164, sequence (O43164 whole entry, looked up): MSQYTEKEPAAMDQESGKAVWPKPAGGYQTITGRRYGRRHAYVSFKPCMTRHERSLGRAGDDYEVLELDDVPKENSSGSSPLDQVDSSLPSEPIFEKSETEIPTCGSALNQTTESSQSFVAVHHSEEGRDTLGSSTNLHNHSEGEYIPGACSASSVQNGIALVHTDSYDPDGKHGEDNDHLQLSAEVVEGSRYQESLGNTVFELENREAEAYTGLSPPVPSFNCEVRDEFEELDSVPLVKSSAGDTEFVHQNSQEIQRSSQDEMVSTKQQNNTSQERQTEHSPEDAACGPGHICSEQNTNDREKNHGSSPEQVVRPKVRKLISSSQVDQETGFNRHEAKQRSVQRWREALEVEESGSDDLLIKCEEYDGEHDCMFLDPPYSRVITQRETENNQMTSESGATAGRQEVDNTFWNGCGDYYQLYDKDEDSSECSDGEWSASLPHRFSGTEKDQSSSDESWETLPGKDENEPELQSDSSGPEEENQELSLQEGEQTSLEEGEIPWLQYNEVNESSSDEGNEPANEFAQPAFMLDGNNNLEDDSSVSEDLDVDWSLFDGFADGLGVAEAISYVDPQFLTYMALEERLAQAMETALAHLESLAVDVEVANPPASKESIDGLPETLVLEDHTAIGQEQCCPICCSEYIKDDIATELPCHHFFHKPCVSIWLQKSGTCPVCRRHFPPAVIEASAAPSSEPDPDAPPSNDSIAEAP
inactive: [1] -0.007 | volasertib 0.001 | [2] 0.014 | epoxomicin 0.202 | [3] 0.055 | [4] 0.066 | [5] -0.051 | rosiglitazone 0.004 | [6] -0.001 | [7] -0.156 | saracatinib -0.057 | sotrastaurin -0.014 | alvocidib 0.054 | Tubastatin A 0.061 | [8] -0.013 | defactinib -0.003 | rucaparib 0.004 | [9] -0.053 | encorafenib -0.003 | [10] 0.049

PSMC5 (UniProt P62195)
UniProt P62195, sequence (P62195 whole entry, looked up): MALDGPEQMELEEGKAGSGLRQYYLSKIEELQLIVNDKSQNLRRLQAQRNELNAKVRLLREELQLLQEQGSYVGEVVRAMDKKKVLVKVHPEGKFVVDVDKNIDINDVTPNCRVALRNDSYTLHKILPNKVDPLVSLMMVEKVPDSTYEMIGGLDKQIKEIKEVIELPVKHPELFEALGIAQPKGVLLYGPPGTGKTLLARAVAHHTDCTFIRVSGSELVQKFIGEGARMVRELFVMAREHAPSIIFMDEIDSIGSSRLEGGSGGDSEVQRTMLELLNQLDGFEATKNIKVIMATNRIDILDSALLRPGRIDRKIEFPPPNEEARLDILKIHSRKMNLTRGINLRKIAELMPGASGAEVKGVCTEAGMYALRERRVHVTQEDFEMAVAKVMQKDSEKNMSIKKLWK
inactive: [1] 0.043 | volasertib 0.178 | [2] -0.002 | [3] 0.024 | [4] 0.039 | [5] -0.029 | rosiglitazone -0.014 | [6] 0.015 | [7] 0.066 | saracatinib -0.041 | sotrastaurin -0.004 | alvocidib 0.065 | Tubastatin A -0.013 | [8] -0.028 | defactinib 0.066 | rucaparib 0.025 | [9] 0.065 | encorafenib 0.02 | [10] 0.009
active: epoxomicin -0.308

PLSCR1 (UniProt O15162)
inactive: [1] 0.025 | volasertib -0.1 | [2] -0.069 | epoxomicin -0.022 | [3] 0.013 | [4] 0.053 | [5] 0.037 | rosiglitazone -0.033 | [6] -0.02 | [7] 0.044 | saracatinib 0.052 | sotrastaurin 0.024 | alvocidib 0.003 | Tubastatin A 0.025 | [8] -0.058 | defactinib 0.006 | rucaparib -0.015 | [9] 0.082 | encorafenib -0.006 | [10] 0.006

PRMT8 (UniProt Q9NR22)
UniProt Q9NR22, sequence (Q9NR22 whole entry, looked up): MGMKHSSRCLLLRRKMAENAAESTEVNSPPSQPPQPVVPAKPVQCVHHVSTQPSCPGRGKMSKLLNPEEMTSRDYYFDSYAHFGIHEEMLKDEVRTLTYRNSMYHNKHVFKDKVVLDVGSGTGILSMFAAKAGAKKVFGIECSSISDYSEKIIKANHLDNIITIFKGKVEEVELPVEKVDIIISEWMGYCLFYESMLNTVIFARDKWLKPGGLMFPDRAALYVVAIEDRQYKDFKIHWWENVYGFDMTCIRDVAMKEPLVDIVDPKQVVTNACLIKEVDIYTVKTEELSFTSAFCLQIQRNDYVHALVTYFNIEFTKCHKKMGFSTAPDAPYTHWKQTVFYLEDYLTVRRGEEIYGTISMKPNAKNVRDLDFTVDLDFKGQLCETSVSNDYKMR
inactive: [1] 0.019 | volasertib -0.074 | [2] 0.011 | epoxomicin 0.017 | [3] 0.035 | [4] -0.087 | [5] -0.022 | rosiglitazone -0.026 | [6] -0.117 | [7] -0.009 | saracatinib 0.015 | sotrastaurin -0.046 | alvocidib -0.029 | Tubastatin A -0.09 | [8] -0.009 | defactinib -0.039 | rucaparib -0.059 | [9] 0.052 | encorafenib 0.01 | [10] -0.122

PRKAR1B (UniProt P31321)
UniProt P31321, sequence (P31321 whole entry, looked up): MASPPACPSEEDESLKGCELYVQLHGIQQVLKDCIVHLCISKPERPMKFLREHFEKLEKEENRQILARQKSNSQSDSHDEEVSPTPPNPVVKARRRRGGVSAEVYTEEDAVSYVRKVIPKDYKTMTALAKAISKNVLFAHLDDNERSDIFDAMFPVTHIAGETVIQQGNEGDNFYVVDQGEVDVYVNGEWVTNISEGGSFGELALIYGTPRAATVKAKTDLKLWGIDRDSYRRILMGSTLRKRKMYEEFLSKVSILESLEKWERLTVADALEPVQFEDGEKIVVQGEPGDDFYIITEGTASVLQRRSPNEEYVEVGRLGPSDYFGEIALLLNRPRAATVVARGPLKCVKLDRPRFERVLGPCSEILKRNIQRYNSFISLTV
inactive: [1] 0.024 | volasertib -0.054 | [2] -0.067 | epoxomicin -0.063 | [3] 0.119 | [4] 0.12 | [5] -0.001 | rosiglitazone 0.042 | [6] 0.127 | saracatinib -0.137 | sotrastaurin -0.02 | alvocidib 0.128 | Tubastatin A 0.035 | [8] 0.247 | defactinib 0.117 | rucaparib 0.029 | [9] 0.047 | encorafenib 0.056 | [10] -0.067
active: [7] 0.43

PELP1 (UniProt Q8IZL8)
inactive: [1] 0.056 | volasertib 0.017 | [2] -0.002 | epoxomicin -0.004 | [3] -0.01 | [4] 0.047 | [5] -0.009 | rosiglitazone 0.017 | [6] 0.006 | [7] 0.021 | saracatinib -0.002 | sotrastaurin -0.007 | alvocidib -0.066 | Tubastatin A -0.021 | [8] -0.027 | defactinib -0.082 | rucaparib -0.054 | [9] -0.069 | encorafenib -0.012 | [10] 0.004

PSMC4 (UniProt P43686)
UniProt P43686, sequence (P43686 whole entry, looked up): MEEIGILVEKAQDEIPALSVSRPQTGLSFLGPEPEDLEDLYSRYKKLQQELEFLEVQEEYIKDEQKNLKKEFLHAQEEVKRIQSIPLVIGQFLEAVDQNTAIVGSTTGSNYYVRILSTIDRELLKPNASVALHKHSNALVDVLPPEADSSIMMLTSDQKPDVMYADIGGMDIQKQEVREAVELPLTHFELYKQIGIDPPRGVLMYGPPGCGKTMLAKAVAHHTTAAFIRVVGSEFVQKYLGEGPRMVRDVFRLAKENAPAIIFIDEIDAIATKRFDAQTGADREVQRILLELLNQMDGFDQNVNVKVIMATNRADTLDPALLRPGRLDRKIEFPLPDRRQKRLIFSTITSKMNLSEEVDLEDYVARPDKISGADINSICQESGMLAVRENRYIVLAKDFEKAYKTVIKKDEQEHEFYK
active: epoxomicin -0.379
inactive: [1] 0.033 | volasertib 0.2 | [2] -0.021 | [3] -0.02 | [4] 0.086 | [5] -0.033 | rosiglitazone -0.021 | [6] 0.033 | [7] 0.06 | saracatinib -0.041 | sotrastaurin -0.011 | alvocidib 0.047 | Tubastatin A -0.026 | [8] -0.032 | defactinib 0.074 | rucaparib 0.039 | [9] 0.037 | encorafenib 0.019 | [10] 0.005

POMK (UniProt Q9H5K3)
inactive: [1] -0.079 | volasertib -0.093 | [2] 0.014 | epoxomicin -0.05 | [3] 0.054 | [4] 0.054 | [5] -0.007 | rosiglitazone 0.012 | [6] 0.023 | [7] -0.082 | saracatinib -0.047 | sotrastaurin 0.007 | alvocidib -0.083 | Tubastatin A 0.021 | [8] 0.022 | defactinib 0.024 | rucaparib 0.168 | [9] -0.052 | encorafenib 0.089 | [10] -0.056

PRKACA (UniProt P17612)
inactive: [1] -0.028 | volasertib -0.046 | [2] 0.068 | epoxomicin -0.072 | [3] -0.048 | [4] -0.058 | [5] 0 | rosiglitazone 0.033 | [6] -0.003 | [7] 0.085 | saracatinib 0.002 | sotrastaurin -0.117 | alvocidib -0.012 | Tubastatin A 0.054 | [8] -0.104 | defactinib -0.015 | rucaparib 0.061 | [9] 0.077 | encorafenib 0.01 | [10] 0.072

POLR2D (UniProt O15514)
inactive: [1] 0.206 | volasertib 0.135 | [2] -0.017 | epoxomicin 0.17 | [3] 0.11 | [4] 0.043 | [5] -0.02 | rosiglitazone -0.02 | [6] -0.101 | [7] 0.056 | saracatinib 0.064 | sotrastaurin 0.015 | alvocidib 0.22 | Tubastatin A -0.064 | [8] -0.114 | defactinib 0.165 | rucaparib 0.056 | [9] 0.026 | encorafenib 0.003 | [10] -0.038

PIP4K2B (UniProt P78356)
UniProt P78356, sequence (P78356 whole entry, looked up): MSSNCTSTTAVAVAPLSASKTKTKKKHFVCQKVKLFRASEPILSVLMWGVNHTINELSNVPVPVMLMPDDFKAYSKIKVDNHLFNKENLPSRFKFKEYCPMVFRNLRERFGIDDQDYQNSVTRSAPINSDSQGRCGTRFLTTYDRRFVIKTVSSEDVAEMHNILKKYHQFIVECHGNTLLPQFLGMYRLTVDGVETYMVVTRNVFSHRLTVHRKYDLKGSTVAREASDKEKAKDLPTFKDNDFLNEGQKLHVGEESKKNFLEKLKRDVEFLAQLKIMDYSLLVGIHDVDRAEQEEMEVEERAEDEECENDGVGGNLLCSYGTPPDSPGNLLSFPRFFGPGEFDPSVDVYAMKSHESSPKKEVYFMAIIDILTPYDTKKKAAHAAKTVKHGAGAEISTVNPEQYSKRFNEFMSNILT
active: [1] 0.573 | volasertib 0.776
inactive: [2] -0.089 | epoxomicin 0.015 | [3] -0.036 | [4] -0.054 | [5] 0.029 | rosiglitazone 0.005 | [6] 0.172 | [7] 0.231 | saracatinib -0.021 | sotrastaurin -0.088 | alvocidib 0.204 | Tubastatin A 0.022 | [8] 0.179 | defactinib 0.176 | rucaparib -0.035 | [9] -0.083 | encorafenib 0.049 | [10] -0.108

PSMD9 (UniProt O00233)
UniProt O00233, sequence (O00233 whole entry, looked up): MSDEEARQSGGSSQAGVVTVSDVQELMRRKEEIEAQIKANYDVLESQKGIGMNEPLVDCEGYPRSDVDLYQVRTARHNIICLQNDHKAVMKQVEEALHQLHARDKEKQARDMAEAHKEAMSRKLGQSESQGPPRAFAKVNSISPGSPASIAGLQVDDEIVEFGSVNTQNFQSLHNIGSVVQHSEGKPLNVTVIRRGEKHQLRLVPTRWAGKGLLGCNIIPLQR
inactive: [1] -0.011 | volasertib 0.086 | [2] 0.004 | epoxomicin -0.04 | [3] -0.009 | [4] -0.137 | [5] -0.01 | rosiglitazone 0.002 | [6] -0.034 | [7] 0.127 | saracatinib -0.022 | sotrastaurin 0.001 | alvocidib -0.012 | Tubastatin A 0.002 | [8] -0.016 | defactinib -0.034 | rucaparib -0.004 | [9] -0.031 | encorafenib -0.023 | [10] 0.005

PKM isoform 2 (UniProt P14618)
UniProt P14618, sequence (P14618 whole entry, looked up): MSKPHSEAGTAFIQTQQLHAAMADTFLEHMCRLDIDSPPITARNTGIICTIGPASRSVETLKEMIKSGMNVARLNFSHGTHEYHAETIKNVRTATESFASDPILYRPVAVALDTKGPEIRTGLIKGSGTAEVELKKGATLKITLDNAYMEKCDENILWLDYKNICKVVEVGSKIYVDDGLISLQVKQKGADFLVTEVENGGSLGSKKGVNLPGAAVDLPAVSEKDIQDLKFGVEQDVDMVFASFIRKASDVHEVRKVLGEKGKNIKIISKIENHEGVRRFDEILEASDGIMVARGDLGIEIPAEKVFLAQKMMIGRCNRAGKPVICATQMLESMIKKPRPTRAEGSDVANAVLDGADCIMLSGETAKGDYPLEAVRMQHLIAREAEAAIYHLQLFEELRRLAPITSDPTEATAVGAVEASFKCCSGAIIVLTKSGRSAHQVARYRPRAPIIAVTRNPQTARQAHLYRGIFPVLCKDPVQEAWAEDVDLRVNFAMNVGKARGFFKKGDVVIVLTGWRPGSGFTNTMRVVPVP
inactive: [1] 0 | volasertib 0.091 | [2] 0.018 | epoxomicin 0.29 | [4] -0.006 | [5] 0.053 | rosiglitazone -0.1 | [6] -0.184 | [7] -0.046 | saracatinib 0.202 | sotrastaurin -0.133 | Tubastatin A -0.052 | defactinib -0.045 | rucaparib 0.125 | [9] -0.063 | encorafenib -0.09 | [10] -0.081

PIK3CD (UniProt O00329)
UniProt O00329, sequence (O00329 whole entry, looked up): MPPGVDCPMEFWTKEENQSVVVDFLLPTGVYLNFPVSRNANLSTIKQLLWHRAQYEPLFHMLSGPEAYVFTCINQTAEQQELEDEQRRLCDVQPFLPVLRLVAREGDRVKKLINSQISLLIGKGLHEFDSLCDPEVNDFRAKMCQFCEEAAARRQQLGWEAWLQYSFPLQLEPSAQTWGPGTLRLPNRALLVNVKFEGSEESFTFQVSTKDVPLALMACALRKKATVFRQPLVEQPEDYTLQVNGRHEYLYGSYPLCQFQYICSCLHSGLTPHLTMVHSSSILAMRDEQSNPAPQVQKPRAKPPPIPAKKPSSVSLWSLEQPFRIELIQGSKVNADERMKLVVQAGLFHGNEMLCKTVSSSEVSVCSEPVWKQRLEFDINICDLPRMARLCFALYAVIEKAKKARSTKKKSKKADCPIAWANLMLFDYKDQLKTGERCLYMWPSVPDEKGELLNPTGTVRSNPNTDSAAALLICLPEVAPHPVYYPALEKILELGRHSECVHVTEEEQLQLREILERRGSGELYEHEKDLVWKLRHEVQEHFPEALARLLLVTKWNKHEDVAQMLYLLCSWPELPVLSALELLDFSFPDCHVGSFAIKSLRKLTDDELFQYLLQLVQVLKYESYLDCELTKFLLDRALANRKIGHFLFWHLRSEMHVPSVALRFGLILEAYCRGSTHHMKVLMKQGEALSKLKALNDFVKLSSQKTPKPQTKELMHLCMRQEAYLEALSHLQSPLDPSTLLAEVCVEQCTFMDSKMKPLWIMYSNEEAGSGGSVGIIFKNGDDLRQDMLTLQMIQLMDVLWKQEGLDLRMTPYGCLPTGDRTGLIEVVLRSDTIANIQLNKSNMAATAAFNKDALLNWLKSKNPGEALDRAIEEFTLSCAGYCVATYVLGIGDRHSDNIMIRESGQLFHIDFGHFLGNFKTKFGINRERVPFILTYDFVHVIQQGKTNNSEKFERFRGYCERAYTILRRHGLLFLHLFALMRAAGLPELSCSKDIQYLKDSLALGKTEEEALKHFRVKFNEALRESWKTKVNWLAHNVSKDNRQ
inactive: [1] -0.069 | volasertib -0.036 | epoxomicin -0.076 | [3] -0.229 | [5] -0.059 | rosiglitazone 0.288 | [6] 0 | saracatinib -0.124 | sotrastaurin -0.106 | alvocidib 0.055 | Tubastatin A 0.003 | [8] 0.08 | defactinib -0.218 | rucaparib 0.182 | [9] 0.089 | encorafenib -0.019 | [10] -0.062

QRICH1 (UniProt Q2TAL8)
inactive: volasertib -0.39 | [2] 0.07 | epoxomicin 0.027 | [3] -0.163 | [5] 0.258 | rosiglitazone -0.017 | [6] 0 | saracatinib -0.019 | sotrastaurin -0.076 | alvocidib -0.127 | Tubastatin A 0.156 | [8] -0.036 | defactinib -0.271 | rucaparib -0.008 | [9] -0.004 | encorafenib 0.097 | [10] 0.169
active: [1] -0.464

PRKAR2A (UniProt P13861)
UniProt P13861, sequence (P13861 whole entry, looked up): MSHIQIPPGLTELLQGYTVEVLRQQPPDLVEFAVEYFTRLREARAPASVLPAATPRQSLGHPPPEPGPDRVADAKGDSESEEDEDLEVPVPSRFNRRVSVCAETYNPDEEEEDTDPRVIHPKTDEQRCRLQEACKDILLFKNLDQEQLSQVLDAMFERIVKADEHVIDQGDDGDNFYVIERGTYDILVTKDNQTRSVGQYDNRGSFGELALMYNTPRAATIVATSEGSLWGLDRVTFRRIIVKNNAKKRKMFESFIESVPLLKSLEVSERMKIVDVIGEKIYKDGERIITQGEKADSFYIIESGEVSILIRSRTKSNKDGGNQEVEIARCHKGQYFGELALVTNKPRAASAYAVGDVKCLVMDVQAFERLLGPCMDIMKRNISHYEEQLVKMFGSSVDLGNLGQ
inactive: [1] 0.03 | volasertib -0.024 | [2] 0.046 | epoxomicin -0.031 | [3] -0.007 | [4] -0.033 | [5] 0.047 | rosiglitazone 0.011 | [6] 0.077 | [7] 0.023 | saracatinib 0.034 | sotrastaurin -0.121 | alvocidib -0.023 | Tubastatin A -0.029 | [8] 0.027 | defactinib -0.02 | rucaparib -0.015 | [9] -0.04 | encorafenib 0.017 | [10] -0.015
